# Measurements as given in PubChem BioAssay (NCATS).
# Inconclusive results are not listed. Entries that show only a call come without a potency. Calls of active or inactive are those of the source. Unless noted, calls follow the shape of the dose curve; as a rule, active = well fitted curve in the direction sought with a large enough effect; inconclusive = small, poorly fitted or top-dose-only effect, or another doubt; inactive = no such curve, though single readings can be large; an effect the other way counts as inactive or inconclusive.
# Assays:
# [1] = target: Glutathione peroxidase 1 (Homo sapiens) (UniProt P07203); test: Primary qHTS Assay for Inhibitors of Recombinant Selenoprotein Glutathione Peroxidase 1 (GPX1) (AID 1845191); also: nearly all actives have a fitted effect of over 65% in size; also: potency is read from the fitted curve at half-maximal effect
# Sequence of Glutathione peroxidase 1 (Homo sapiens) (P07203 whole entry, looked up): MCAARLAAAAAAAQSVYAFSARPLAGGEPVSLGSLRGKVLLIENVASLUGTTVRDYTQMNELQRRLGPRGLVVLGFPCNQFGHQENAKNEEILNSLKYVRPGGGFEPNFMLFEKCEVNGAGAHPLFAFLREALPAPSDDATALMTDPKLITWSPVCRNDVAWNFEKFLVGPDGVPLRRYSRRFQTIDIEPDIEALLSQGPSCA
# In short: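 NADPH consumption tracked by fluorescence at 340/450 nm between t=0 and t=15 min, room temperature. Final mix: 10 nM GPX1, 100 nM glutathione reductase, 1 mM GSH, 0.5 mM NADPH, 0.5 mM cumene hydroperoxide, 0.01% BSA; 30 min compound–enzyme preincubation.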
# [2] = target: Phospholipid hydroperoxide glutathione peroxidase GPX4 (Homo sapiens) (UniProt P36969); test: Primary qHTS Assay for Inhibitors of Recombinant Selenoprotein Glutathione Peroxidase 4 (GPX4) (AID 1845192); also: nearly all actives have a fitted effect of over 65% in size; also: potency is read from the fitted curve at half-maximal effect; as to activity change, negative = inhibition: series mostly up to about 50 µM
# Sequence of Phospholipid hydroperoxide glutathione peroxidase GPX4 (Homo sapiens) (P36969 whole entry, looked up): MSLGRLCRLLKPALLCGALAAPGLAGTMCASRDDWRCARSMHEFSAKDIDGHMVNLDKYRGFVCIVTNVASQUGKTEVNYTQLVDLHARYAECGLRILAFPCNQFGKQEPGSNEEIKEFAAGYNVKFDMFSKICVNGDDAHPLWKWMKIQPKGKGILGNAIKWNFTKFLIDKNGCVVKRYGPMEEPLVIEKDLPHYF
# In short: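 NADPH consumption followed by fluorescence at 340/450 nm, t=0 and after 15 min at room temperature. Reaction started with cumene hydroperoxide (0.5 mM final) after 30 min compound–GPX4 preincubation; final 200 nM GPX4, 100 nM GR, 1 mM GSH, 0.5 mM NADPH.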
# [3] = test system: Nanoluciferase (engineered Oplophorus gracilirostris luciferase); test: Primary Nanoluciferase (NLuc) qHTS assay for identification of artifact compounds. (AID 1845222); also: potency is read from the fitted curve at half-maximal effect; as to activity, negative = inhibition: series mostly up to about 54 µM
# In short: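 Compounds are pinned into diluted (1:55) conditioned medium of NLuc-expressing S16 cells and held 15 min at room temperature protected from light. Nano-Glo substrate follows, and luminescence is read 5 min later.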
# [4] = Primary redox qHTS assay for identification of artifact compounds. (AID 1845223)
# In short: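 Redox-cycling detection via DTT (250 uM final) oxidation coupled to Amplex Red (25 uM)/HRP (250 mU/mL) in HBSS. 15 min preincubation plus 30 min after DTT, room temperature. Ex/Em 525/598 nm; 4-parameter Hill fit against DMSO and 10 uM DA3003.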
# [5] = Primary fluorescence-based thiol-reactive (MSTI) qHTS assay for identification of artifact compounds. (AID 1845221); also: nearly all actives have a fitted effect of over 65% in size; also: potency is read from the fitted curve at half-maximal effect;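 as to activity change, negative = thiol reactive: series mostly up to about 54 µM; thiol-reactive compounds lower the probe fluorescence signal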
# In short: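 Reactivity toward the thiol probe MSTI (4 uM) is scored by fluorescence at Ex/Em 525/598 nm after 1 h at room temperature. Acetyl-MSTI and MSTI define the activity scale.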
# [6] = qHTS drug screen for cell cycle checkpoint inhibitors in PARPi-resistant BRCA-mutant ovarian cancer cell lines. (AID 1963452; calls by dose curve; also: potency is read from the fitted curve at half-maximal effect); conditions: PEO1/OlaR viability, CellTiter-Glo luminescence, 96 h; for Z-AUC: stronger effect = lower value
# In short: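 PEO1, PEO4 and PEO1/OlaR ovarian cancer cells, 600 per well, exposed 96 h at 37C to a dilution series. Viability read by CellTiter-Glo luminescence, normalized to DMSO and empty wells; activity summarized as Z-AUC.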
# [7] = target: Luciferin 4-monooxygenase (Photinus pyralis) (UniProt P08659); test: Primary firefly luciferase (FLuc) qHTS assay for identification of artifact compounds. (AID 1845220); also: nearly all actives have a fitted effect of over 60% in size; also: potency is read from the fitted curve at half-maximal effect; as to activity change, negative = inhibition: series mostly up to about 54 µM
# In short: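 Cell-free, 1536-well qHTS. Buffer pH 7.6 with 0.01% Tween-20 and 0.05% BSA; 10 uM D-luciferin, 10 uM ATP; 10 nM P. pyralis luciferase; luminescence after 5 min.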
# [8] = measured here: PEO1 parental Z-AUC
structure (smiles),measurement,setting,value
CC(C)[C@@](C)(O)[C@@H]1CN(c2nc(-c3[nH]nc4ncccc34)c(F)cc2Cl)CCN1,Potency,[1],inactive
same,Potency,[2],inactive
same,Potency,[3],inactive
same,Potency,[4],inactive
CC(C)=CCC/C(C)=C/CC/C(C)=C/COC1OC(COC2OCC(OC3OCC(O)C(O)C3O)C(O)C2O)C(O)C(OC2OC(C)C(OC3OC(C)C(OC4OCC(OC5OC(C)C(O)C(O)C5O)C(O)C4O)C(O)C3O)C(O)C2O)C1O (centres undefined),"activity, negative = inhibition",[1],1.32% [at 9.52 µM] (inactive)
same,"activity change, negative = inhibition",[2],4.38% [at 9.73 µM] (inactive)
same,"activity change, negative = thiol reactive",[5],139% [at 11.5 µM] (inactive)
same,"activity, negative = inhibition",[3],-0.192% [at 11.6 µM] (inactive)
same,redox activity (% of DA3003),[4],11.7% [at 11.5 µM] (inactive)
Nc1nccn2c(C3CCC(C(=O)O)CC3)nc(-c3cc4cccc(Cl)c4[nH]3)c12 (centres undefined),Potency,[1],inactive
same,Potency,[5],6.7 µM (active)
same,Z-AUC,[6],-0.361 (inactive)
same,Z-AUC,[6]; [8],-0.773
same,Z-AUC,[6]; measured here: PEO4 Z-AUC,-1.14
CC(=O)OC12COC1CC(O)C1(C)C(=O)C(O)C3=C(C)C(OC(=O)C(O)C(NC(=O)OC(C)(C)C)c4ccccc4)CC(O)(C(OC(=O)c4ccccc4)C21)C3(C)C (centres undefined),Potency,[2],inactive
same,Potency,[7],inactive
same,Potency,[5],inactive
same,Potency,[3],inactive
same,Potency,[4],inactive
C[C@@H]1C[C@@H]2O[C@H]2/C=C\C=C\C(=O)Cc2c(Cl)c(O)cc(O)c2C(=O)O1,Potency,[2],inactive
same,Potency,[7],inactive
same,Potency,[5],inactive
same,Potency,[3],inactive
CC1=C(C(=O)OCc2ccccc2)C(c2ccc(-c3ccccc3)cc2)NC(=O)N1CCCCCC(=O)O (centres undefined),Potency,[1],inactive
same,Potency,[7],inactive
same,Potency,[5],inactive
same,Potency,[3],inactive
same,Potency,[4],inactive
C=CC/C=C\C/C=C\CCCCCCCc1cccc(O)c1C(=O)O,Potency,[1],inactive
same,Potency,[7],inactive
same,Potency,[3],inactive
CO[C@@H](C)Cn1c(=O)n(C)c2cnc3ccc(-c4cncc(C(C)(C)O)c4)cc3c21,Potency,[1],inactive
same,Potency,[7],inactive
same,Potency,[5],inactive
same,Potency,[3],inactive
same,Potency,[4],inactive
same,Potency,[6],2.19 µM (active)
same,Z-AUC,[6]; [8],-2.24
same,Z-AUC,[6]; measured here: PEO4 Z-AUC,-2.14
Cc1ccc(-c2ccc3ncc4c(c3n2)n(C2CCN(C(=O)[C@H](C)O)CC2)c(=O)n4C)cn1,Potency,[1],22.7 µM (active)
same,Potency,[7],inactive
same,Potency,[5],inactive
same,Potency,[3],inactive
same,Potency,[4],inactive
same,Z-AUC,[6],-1.81 (inactive)
same,Z-AUC,[6]; [8],-2.34
same,Z-AUC,[6]; measured here: PEO4 Z-AUC,-2.23
CCc1c(-c2ccccc2)c(-c2ccccc2)nn1-c1ccccc1-c1cccc(OCC(=O)O)c1,Potency,[1],inactive
same,Potency,[7],inactive
same,Potency,[5],inactive
same,Potency,[3],0.269 µM (active)
same,Potency,[4],inactive
C#CC[C@H](c1nc2cc(Cl)ccc2c(=O)n1Nc1ccccc1)N(CCCN)C(=O)c1cccc(Cl)c1F,Potency,[1],inactive
same,Potency,[7],inactive
same,Potency,[5],inactive
same,Potency,[3],inactive
same,Potency,[4],inactive
same,Potency,[6],1.23 µM (active)
same,Z-AUC,[6]; [8],-1.73
same,Z-AUC,[6]; measured here: PEO4 Z-AUC,-1.5
CC1=C(/C=C/C(C)=C\C=C\C(C)=C/C(=O)O)C(C)(C)CCC1,Potency,[2],inactive
same,Potency,[7],inactive
same,Potency,[5],inactive
same,Potency,[3],inactive
COc1ccc(CNC(=O)c2sc3nc(C)cc(C)c3c2N)cc1,Potency,[2],inactive
same,Potency,[7],inactive
same,Potency,[5],inactive
same,Potency,[3],inactive
same,Potency,[4],inactive
Cc1cc(C)c2c(N)c(C(=O)NCc3ccc(Cl)cc3)sc2n1,Potency,[1],inactive
same,Potency,[7],inactive
same,Potency,[5],inactive
same,Potency,[3],inactive
same,Potency,[4],inactive
CNC(=O)c1ccccc1Nc1nc(Nc2ccc3c(c2OC)CCC[C@@H](N2CCN(CCO)CC2)C3)ncc1Cl,Potency,[2],inactive
same,Potency,[7],inactive
same,Potency,[5],inactive
same,Potency,[3],inactive
NC(=O)c1cccc2cn(-c3ccc(C4CCCNC4)cc3)nc12 (centres undefined),Potency,[2],20.2 µM (active)
same,Potency,[7],inactive
same,Potency,[5],inactive
same,Potency,[3],inactive
same,Potency,[4],inactive
C=C(C)C(=O)O[C@H]1CC2=CC(C/C(C)=C\[C@H]3OC(=O)C(=C)[C@H]13)OC2=O (some centres undefined),Potency,[1],inactive
same,Potency,[7],inactive
same,Potency,[5],inactive
same,Potency,[3],inactive
same,Potency,[4],inactive
COc1nc2sc(C(=O)NC3CC3)c(N)c2c(C)c1Cl,Potency,[2],inactive
same,Potency,[7],inactive
same,Potency,[5],inactive
same,Potency,[3],inactive
CNC(=S)NS(=O)(=O)c1cc(CCNC(=O)c2cc(Cl)ccc2OC)ccc1OC,Potency,[1],12.8 µM (active)
same,Potency,[7],inactive
same,Potency,[5],inactive
same,Potency,[4],inactive
CC(=O)O[C@H]1C(=O)[C@@]2(C)[C@H]([C@H](OC(=O)c3ccccc3)[C@]3(O)C[C@H](OC(=O)[C@H](O)[C@@H](NC(=O)c4ccccc4)c4ccccc4)C(C)=C1C3(C)C)[C@]1(OC(C)=O)CO[C@@H]1C[C@@H]2O,Potency,[2],inactive
same,"activity change, negative = inhibition",[7],-3.6% [at 11.6 µM] (inactive)
same,"activity change, negative = thiol reactive",[5],52.3% [at 11.5 µM] (inactive)
same,"activity, negative = inhibition",[3],4.66% [at 11.6 µM] (inactive)
same,redox activity (% of DA3003),[4],1.32% [at 11.5 µM] (inactive)
CC(C)(C)C(=O)CN1C(=O)[C@H](NC(=O)Nc2cccc(C(=O)O)c2)CN(C2CCCCC2)c2ccccc21,Potency,[1],inactive
same,Potency,[7],inactive
same,Potency,[5],inactive
same,Potency,[3],inactive
same,Potency,[4],inactive
same,Z-AUC,[6],1.75 (inactive)
same,Z-AUC,[6]; [8],1.32
same,Z-AUC,[6]; measured here: PEO4 Z-AUC,1.22
Nc1ccc(/C=C/C(=O)NCc2cc3cc(-c4ccc(C(=O)N5CCC(F)(F)CC5)cc4)cc(-c4ccc(F)cc4)c3o2)cn1,Potency,[1],inactive
same,Potency,[7],inactive
same,Potency,[3],inactive
same,Potency,[4],inactive
same,Z-AUC,[6],-0.388 (inactive)
same,Z-AUC,[6]; [8],-0.891
same,Z-AUC,[6]; measured here: PEO4 Z-AUC,-0.788
C=C1C(=O)O[C@@H]2C/C(C)=C\C(=O)/C=C(\C)[C@@H](OC(=O)/C(C)=C\C)[C@H](O)[C@@H]12,Potency,[1],inactive
same,Potency,[7],inactive
same,Potency,[5],inactive
same,Potency,[3],inactive
same,Potency,[4],inactive
O=C(NCc1ccccn1)Nc1nnc(-c2ccco2)o1,Potency,[1],inactive
same,Potency,[7],inactive
same,Potency,[5],inactive
same,Potency,[3],inactive
same,Potency,[4],inactive
CO/N=C(/C(=O)N[C@@H]1C(=O)N2C(C(=O)O)=C(Cn3ccc(=N)n3CCO)CS[C@H]12)c1csc(N)n1,Potency,[1],8.06 µM (active)
same,Potency,[7],inactive
same,Potency,[3],inactive
same,Potency,[4],inactive
COc1c/c(=C2\C=c3ccccc3=N2)[nH]/c1=C\c1[nH]c(C)cc1C,Potency,[2],inactive
same,Potency,[7],3.38 µM (active)
same,Potency,[5],1.19 µM (active)
same,Potency,[3],10.7 µM (active)
CC(C)(F)C[C@@H](N[C@@H](c1ccc(-c2ccc(S(C)(=O)=O)cc2)cc1)C(F)(F)F)C(=O)NC1(C#N)CC1,Potency,[2],inactive
same,Potency,[7],inactive
same,Potency,[5],inactive
same,Potency,[3],inactive
same,Potency,[4],inactive
